GSH fluor – compound fluorescence on glutathione beads, profiling panel, artefact control, biophysical, 488/530 nm, flow cytometry; GSH beads flow cytometry, compound fluorescence 488/530 nm; stronger effect = higher value; fluorescence (KMESF) at 10 µM; 190,000 compounds, 0.25% hits; AID 1776, 2009; in the data active means fluorescence above about 89;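 further: glutathione beads carrying GST-tagged Bcl family fusion proteins plus one bare bead set; values are compound well signal with DMSO vehicle wells as background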
RGS16-Gao – modulators of RGS16 binding to Galphao, primary screen, biochemical, human proteins, multiplexed bead flow cytometry; bead-based flow cytometry RGS16-Galphao binding, fluorescence; actives lie on both sides; binding response (% of control), % at 10 µM; 220,000 compounds, 0.38% hits; Regulator of G-protein signaling 16 (Homo sapiens) + Guanine nucleotide-binding protein …; call rule not given here;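 further: Galphao activated by GDP with aluminum fluoride before binding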
Target sequence (O15492 whole entry, looked up): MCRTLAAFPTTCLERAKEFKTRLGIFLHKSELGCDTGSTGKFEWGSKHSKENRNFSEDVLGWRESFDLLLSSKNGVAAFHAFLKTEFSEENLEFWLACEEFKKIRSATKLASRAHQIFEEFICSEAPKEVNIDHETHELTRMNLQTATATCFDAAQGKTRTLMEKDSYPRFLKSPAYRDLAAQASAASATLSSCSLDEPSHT
Target sequence (P09471 whole entry, looked up): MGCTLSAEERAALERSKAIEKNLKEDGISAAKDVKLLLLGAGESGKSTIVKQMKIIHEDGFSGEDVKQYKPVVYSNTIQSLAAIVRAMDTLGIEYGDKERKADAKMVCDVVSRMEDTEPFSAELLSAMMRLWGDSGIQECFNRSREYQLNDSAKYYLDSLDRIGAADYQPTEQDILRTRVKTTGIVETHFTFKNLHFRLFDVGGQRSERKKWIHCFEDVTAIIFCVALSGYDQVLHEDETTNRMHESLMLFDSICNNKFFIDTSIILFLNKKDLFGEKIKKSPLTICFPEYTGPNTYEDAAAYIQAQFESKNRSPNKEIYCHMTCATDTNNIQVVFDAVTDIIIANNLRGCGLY
Avidin fluor – green autofluorescence of compounds with avidin beads – biophysical, 488/530 nm, flow cytometry, artefact control, profiling panel. fluorescence (KMESF) at 10 µM. compound fluorescence 488/530 nm; stronger effect = higher value. 220,000 compounds, 0.38% hits; in the data active means fluorescence above about 47
RGS8-Gao reg – RGS8-Galphao binding modulators, primary screen, biochemical, multiplexed bead flow cytometry | actives lie on both sides | response (percent of control binding), % at 10 µM | 220,000 compounds, 0.34% hits | Guanine nucleotide-binding protein G(o) subunit alpha (Homo sapiens), P09471; in the data active means response below about 60% or above about 140%; inactive means in between;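 further: Galphao activated as the GDP aluminium fluoride complex binding bead-coupled RGS8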
RGS4-Gao reg – modulators of RGS4 binding to Galphao, primary screen, biochemical, multiplexed bead flow cytometry. actives lie on both sides. binding response (% of control), % at 10 µM. 220,000 compounds, 0.33% hits. AID 1415, 2008; in the data active means binding response below about 49% or above about 150%; inactive means in between;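 further: fluorescent Galphao activated with aluminum fluoride binding bead-coupled RGS4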
RGS7-Gao – RGS7-Galphao binding modulators, primary screen, biochemical, multiplexed bead flow cytometry; Guanine nucleotide-binding protein G(o) subunit alpha (Homo sapiens), P09471; actives lie on both sides; binding response (% of control), % at 10 µM; 220,000 compounds, 0.35% hits; AID 1439, 2008; in the data active means binding response below about 49% or above about 150%; inconclusive means no clear call, values can overlap the other calls; inactive means in between;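 further: fluorescent Galphao held in activated GDP-AlF4 state binding bead-coupled RGS7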
* hit, by the source's call; ? = inconclusive; nt = no result shown; [ ] = another dose, or the depositor's remark. In the library only some 1.2% were active in any assay of this set; here they are far more common.

SMILES	GSH fluor	RGS16-Gao	Avidin fluor	RGS8-Gao reg	RGS4-Gao reg	RGS7-Gao
Cc1cccc(N2C(=O)CS/C2=N\NC(=O)c2ccc(Br)cc2)c1C	13	112	20	106	103	106
Cc1cccc(C)c1OCC(O)CNC(C)C (stereo not given)	40	37	2	88	98	100
Cn1c(=O)c2c(SCC(=O)Nc3nccs3)nc(C3CC3)nc2n(C)c1=O	nt	101	10	99	95	?
CC[n+]1c(/C=C2/C=C(C)CC(C)(C)C2)sc2ccc(OC)cc21	30	284	95*	115	181*[activator]	163*[activator]
Cc1ccc(CN2CCN(C(=O)C3CCCO3)CC2)cc1 (stereo not given)	50	108	6	101	100	101
COc1ccc(N2CCN(C(=O)CN3CCN(c4nc(-c5ccc(F)cc5)cs4)CC3)CC2)cc1	13	118	11	105	103	104
COc1cccc(-n2c(SCC#N)nnc2-c2cnccn2)c1	247*	95	6	101	112	112
CCCCCCc1cc2cc(-c3nnc(-c4ccccc4OC)o3)c(=O)oc2cc1O	248*	109	5	102	88	93
CCc1nnc(NC(=O)C2CCCN2C(=O)NC2CCCCC2)s1 (stereo not given)	262*	100	8	100	102	102
COC(=O)c1[nH]c2ccccc2c1NC(=O)CN1CCCCCC1	25	112	5	106	106	106
C=CCn1c(SCC(=O)NC2CCCCC2)nnc1C1CCCCC1	12	102	60*	102	108	118
COc1ccc(OCCNS(=O)(=O)c2ccc3oc4ccccc4c3c2)cc1	10	110	10	100	103	103
O=C(Cc1ccc(Cl)cc1)NNC(=S)NC(=O)c1cccnc1	13	95	9	95	93	93
COc1ccc(C(=O)c2cc([N+](=O)[O-])ccc2N2CCOCC2)cc1	10	69	1	87	89	93
CCc1nnc(NC(=O)c2cc(S(=O)(=O)N3CCN(c4ccccc4)CC3)ccc2Cl)s1	61	101	14	101	104	100
O=C(COC(=O)Cc1ccccc1F)Nc1cccc(S(=O)(=O)NC2=NCCCCC2)c1	16	99	10	99	100	98
CCOC(=O)c1c(-c2cccc([N+](=O)[O-])c2)csc1NC(=O)C1CCCCC1	166*	100	4	99	96	97
CCCCC(=O)NC(=S)Nc1cccc(NC(=O)c2ccccc2)c1	15	100	18	99	99	?
CCCCN1C(=O)N(C)C2NC(=O)NC21 (stereo not given)	14	102	10	98	100	98
O=C1CCCCCN1Cc1nnc(SCc2nc3ccccc3s2)n1-c1ccccn1	257*	108	8	101	103	106
CCOC(=O)/C(C#N)=N/Nc1ccccc1C#N	nt	105	47*	98	114	?
Cn1c(=O)n(Cc2ccccc2)c(=O)c2c1nc1n2CCS1	266*	102	6	98	96	100
CNC(=O)NC(=O)C(C)Oc1ccccc1F (stereo not given)	16	100	8	100	98	101
CCn1c(C)cc2c(c1=O)C(c1ccc3c(c1)OCO3)C(C#N)=C(N)O2 (stereo not given)	17	106	63*	103	105	114
COc1ccc(OCC(=O)O/N=C(\N)Cc2ccc(Cl)cc2)cc1	22	100	54*	97	101	108
SMILES	GSH fluor	RGS16-Gao	Avidin fluor	RGS8-Gao reg	RGS4-Gao reg	RGS7-Gao
CO/C(N)=C(\C#N)N=Cc1ccccc1Cl	20	102	12	101	100	103
Cc1ccc(NC(=O)CCC(=O)c2cccs2)c(O)c1	nt	104	12	100	104	?
CCOc1ccc(-c2nn[nH]n2)cc1	275*	106	8	103	101	105
N#C/C(=C\c1ccc(O)c(O)c1)S(=O)(=O)c1ccccc1	28	259*[activator]	nt	155*[activator]	223*[activator]	203*[activator]
CN(CCOc1ccccc1)S(=O)(=O)c1ccc2oc3ccccc3c2c1	29	100	60*	100	108	118
C(=N\c1nc2ccccc2n1CCN1CCCCC1)/c1cccs1	270*	73	5	104	106	108
Cc1cnc(NC(=O)c2cncc(Br)c2)s1	18	101	8	100	101	98
COc1cc(-c2nnc(-c3cc(OC)c(OC)c(OC)c3)o2)cc(OC)c1OC	102*	101	5	102	102	99
O=C(COc1ccccc1)N1CCN(c2ccc([N+](=O)[O-])c(N3CCCCC3)c2)CC1	30	103	54*	101	105	117
COc1ccc(C(=S)N2CCC(C(N)=O)CC2)cc1Br	14	97	8	99	102	?
CC(=O)Oc1ccc(/C=N/NC(=S)Nc2ccccc2)cc1	6	103	14	101	99	101
CC1CCc2c(sc(NC(=O)c3ccccc3C(=O)O)c2C#N)C1 (stereo not given)	41	96	64*	100	88	128
Cc1[nH]c2ccccc2c1SCC(=O)O	15	101	7	101	100	97
CCOc1ccc2cc(C3CC(c4ccco4)=NN3S(C)(=O)=O)c(Cl)nc2c1 (stereo not given)	nt	99	6	98	98	?
CC(=O)Oc1ccc2oc3c(c2c1)C(=O)CCC3	260*	96	8	100	98	99
O=C1c2ccccc2NC(c2ccc3c(c2)OCCO3)N1c1ccc2c(c1)OCCO2 (stereo not given)	262*	103	8	101	107	102
c1ccc2c(c1)CCCC2NC1=NCCC1 (stereo not given)	256*	106	11	100	105	105
O=C(COc1ccc2ccccc2c1)N1CCN(C(=O)c2cccnc2)CC1	17	104	85*	103	110	133
CCN(CCn1cccn1)C(=O)CCc1nnc(CCCc2ccccc2)o1	8	106	11	100	100	105
